Source: PubChem
The sample as a whole holds a higher share of hits than the screen did.
ALOX12 inh: inhibitors of human 12S-lipoxygenase ALOX12. purified 12hLO, xylenol orange hydroperoxide absorbance. Potency, µM (series often up to 108 µM), for inactives: at the top dose activity change, negative = inhibition, hits mostly inhibitors. AID 1671190. 580,000 compounds, 1.1% hits; further: potency means the concentration at half of the fitted maximal effect
Target sequence (P18054 whole entry, looked up): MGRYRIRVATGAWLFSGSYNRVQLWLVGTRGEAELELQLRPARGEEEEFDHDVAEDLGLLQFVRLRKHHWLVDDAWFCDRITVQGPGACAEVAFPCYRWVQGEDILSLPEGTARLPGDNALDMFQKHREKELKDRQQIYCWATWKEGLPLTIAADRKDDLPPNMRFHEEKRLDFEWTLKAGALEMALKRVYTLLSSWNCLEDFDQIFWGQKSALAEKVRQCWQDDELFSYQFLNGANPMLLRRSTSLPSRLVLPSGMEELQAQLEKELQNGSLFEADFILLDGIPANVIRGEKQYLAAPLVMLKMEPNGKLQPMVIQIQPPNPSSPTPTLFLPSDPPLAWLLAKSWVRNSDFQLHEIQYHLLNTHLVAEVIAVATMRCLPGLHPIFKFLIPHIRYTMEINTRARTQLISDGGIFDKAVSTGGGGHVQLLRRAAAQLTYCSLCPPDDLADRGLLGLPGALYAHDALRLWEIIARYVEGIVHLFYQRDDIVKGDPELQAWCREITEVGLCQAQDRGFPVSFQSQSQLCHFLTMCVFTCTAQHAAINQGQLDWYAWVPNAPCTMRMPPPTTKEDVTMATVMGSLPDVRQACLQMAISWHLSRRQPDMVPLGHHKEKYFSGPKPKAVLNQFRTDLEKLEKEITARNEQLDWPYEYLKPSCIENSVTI
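Purified human 12hLO (150 nM final) in 25 mM Hepes, 0.01% Triton X-100, pH 7.0 was preincubated 15 min at room temperature with compound. Then 40 uM arachidonic acid was added, 30 min. Hydroperoxide was read by Fe-XO absorbance ratio 573/405 nm.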
IL-1B inflam inh: inflammasome signaling inhibition, IL-1 beta readout. 360,000 compounds, 4.7% hits. activity change, % at 57.5 µM. THP-1 LPS/ATP IL-1B secretion, AlphaLISA, 16 h; active compounds read low; in the data active means activity change below about -50%; inconclusive means mostly about -30% to -49%
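Secreted IL-1B measured by AlphaLISA bead assay after 16 h compound exposure of THP-1 cells; compounds (final up to 57.5 uM) added 1 h before LPS (250 ng/mL) and ATP (1.25 mM) stimulation; lower signal means less secretion.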
HT1080-NT tox: kills 2HG-producing HT-1080-NT fibrosarcoma cells. HT-1080-NT fibrosarcoma viability, CellTiter-Glo ATP luminescence, 48 h. Potency, µM (titrated, usually from 46.1 µM), for the others: at the top dose activity, negative = less viability, most hits filed as cytotoxic. 360,000 compounds, 1.6% hits;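 further: NT is the 2HG producing partner of a matched IDH1 knockdown line; potency means the concentration at half of the fitted maximal effect; 0% = DMSO-treated cells and -100% = media-only wells without cells; nearly all actives have a fitted effect of over 55% in size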
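Viability by CellTiter-Glo luminescence after 48 h compound exposure at 37C of HT-1080-NT cells (750/well, RPMI, 5% FBS). % activity scaled between DMSO wells and medium-only wells, then curve-fitted and categorized by curve class.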
TDP1 cell CPT: DT40-hTDP1 cell growth loss with CPT; Potency, µM (titrated, usually from 46.2 µM), inactives show at the top dose activity change, negative = growth inhibition, most hits filed as inhibitors; 420,000 compounds, 12% hits; AID 686979; chicken DT40 Tdp1-/-;hTDP1 cells + 20 nM CPT, ATP luminescence, 48 h; further: potency means the concentration at half of the fitted maximal effect; nearly all actives have a fitted effect of over 55% in size
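Cell growth measured by CellTiter-Glo luminescence after a minimum 48 h, 37 C compound exposure with 20 nM CPT in Tdp1-knockout DT40 cells stably expressing hTDP1, seeded 400/well; qHTS titration format.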
HT1080 IDH1KD tx: toxicity to HT-1080 IDH1 knockdown cells (counter line); 360,000 compounds, 2% hits; Potency, µM (titrated, usually from 46.1 µM), for inactives: at the top dose activity, negative = toxicity, actives largely listed as cytotoxic; HT-1080 IDH1 knockdown viability, ATP luminescence, 48 h;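 further: potency means the concentration at half of the fitted maximal effect; 0% = DMSO wells and -100% = cell-free medium wells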
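CellTiter-Glo luminescence after 48 h compound exposure at 37 degrees C of IDH1-knockdown HT-1080 cells in 5% FBS RPMI. %Activity scaled between DMSO wells and cell-free media wells, with curves fitted and assigned curve classes.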
DT40 TDP1 no CPT: qHTS for Inhibitors of human tyrosyl-DNA phosphodiesterase 1 (TDP1): qHTS in cells in absence of CPT; 420,000 compounds, 15% hits; Potency, µM (series often up to 46.2 µM), inactives show at the highest dose activity change, negative = growth inhibition, hits mostly inhibitors; DT40 Tdp1-/- hTDP1 cells, no CPT, ATP luminescence, 48 h; AID 686978, 2013; further: potency means the concentration at half of the fitted maximal effect; nearly all actives have a fitted effect of over 55% in size
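Compound effects on proliferation are scored in DT40 Tdp1-/-;hTDP1 cells in the absence of CPT. ATP levels (CellTiter-Glo luminescence) are recorded after a ≥48 hr, 37 °C incubation.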
* = called active by the depositor; [ ] = remark or other dose. Unless noted, the call rests on the fitted dose curve; in most records, active means well fitted curve in the direction sought with a large enough effect; inconclusive means small, poorly fitted or top-dose-only effect, or another doubt; inactive means no such curve, though single readings can be large; an effect the other way counts as inactive or inconclusive. Unless noted, on the % scale 0 is the no-effect control and ±100 the full control effect.

What do the screens show for `COc1ccc(Cn2nccc2NC(=O)c2cc(=O)c3cc(C)ccc3o2)cc1`?
ALOX12 inh: 12%

How did Cc1cc(C)nc(Sc2c(C)nn(-c3ccccc3)c2C)n1 do in these assays?
ALOX12 inh: 5%; IL-1B inflam inh: 7; HT1080-NT tox: 1%; TDP1 cell CPT: inconclusive; HT1080 IDH1KD tx: -1%; DT40 TDP1 no CPT: 21µM*

What do the screens show for `Cc1cc(C)c(-n2[nH]nnc2=S)c(C)c1`?
ALOX12 inh: 11µM*; IL-1B inflam inh: 0; HT1080-NT tox: 8%; TDP1 cell CPT: inconclusive; HT1080 IDH1KD tx: 1%; DT40 TDP1 no CPT: -27%

How did COc1cccc(CN2CCOC3(CCN(Cc4cccc(Cl)c4)CC3)C2=O)c1 do in these assays?
ALOX12 inh: 0%[176 µM]

Results for CCN(CC)C(=O)Cn1cc(SCC(=O)Nc2ccccc2F)c2ccccc21 ?
ALOX12 inh: -17%; TDP1 cell CPT: inconclusive; DT40 TDP1 no CPT: 26µM*

Results for CC(C)[C@H](NC(=O)c1ccccc1)C(=O)OCC(=O)/C=C1/N(C)c2ccccc2C1(C)C ?
ALOX12 inh: -3%; IL-1B inflam inh: 17; HT1080-NT tox: -6%; TDP1 cell CPT: 10µM*; HT1080 IDH1KD tx: -16%; DT40 TDP1 no CPT: 8.2µM*

What do the screens show for `C/C(=N\Nc1nc(C)cc(C)n1)c1ccc([N+](=O)[O-])cc1`?
ALOX12 inh: 16%

What do the screens show for `Cc1ccc2nc(-c3ccc(C)c(NC(=O)c4ccc([N+](=O)[O-])cc4)c3)oc2c1`?
ALOX12 inh: 7%

How did Clc1ccccc1N=C1NN=C(c2cccs2)CS1 do in these assays?
ALOX12 inh: 39%; IL-1B inflam inh: -77*; HT1080-NT tox: inconclusive; TDP1 cell CPT: -4%; HT1080 IDH1KD tx: inconclusive; DT40 TDP1 no CPT: -2%

What do the screens show for `CCOc1cc(C2SC(NC(C)=O)=NN2C(C)=O)ccc1OCc1ccccc1F` (stereo unspecified)?
ALOX12 inh: 24%

What do the screens show for `CCC(=O)N/C(N)=N/c1nc2ccccc2o1`?
ALOX12 inh: 248%; IL-1B inflam inh: 29; HT1080-NT tox: 22%; TDP1 cell CPT: inconclusive; HT1080 IDH1KD tx: 21%; DT40 TDP1 no CPT: inconclusive

Results for C=CCNC(=S)N/N=C/c1ccccc1C(F)(F)F ?
ALOX12 inh: 2%

What do the screens show for `CCCCn1cnc2c(Sc3c([N+](=O)[O-])ncn3C)nc(N)nc21`?
ALOX12 inh: -10%; IL-1B inflam inh: -95*; HT1080-NT tox: -20%; TDP1 cell CPT: -12%; HT1080 IDH1KD tx: inconclusive; DT40 TDP1 no CPT: inconclusive
